Source: PubChem BioAssay
APOBEC3A inh: inhibitors of human APOBEC3A DNA deaminase; inhibition, % at 20 µM; recombinant A3A, FAM/TAMRA ssDNA deamination fluorescence; P31941; AID 493011; actives 0.41% (n = 330,000);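 active means at least 40% inhibition at 20 µM here, with at most 30% in a related deaminase screen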;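 further: plate controls were A3A with DMSO for no effect and wells lacking A3A enzyme for full effect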
APOBEC3G inh: blocks human APOBEC3G single-stranded DNA deamination; recombinant A3G, ssDNA deamination FAM/TAMRA fluorescence; inhibition, % at 20 µM; actives 0.28% (n = 330,000);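 active means inhibition of at least 40% at 20 µM, with no more than 30% in the related APOBEC3A deaminase screen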;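 further: plate controls were DMSO wells with A3G for no effect and wells lacking A3G enzyme for full effect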
esBAF inh: SWI/SNF esBAF complex inhibition. mouse ES cells, Bmi1-luciferase knock-in reporter, 24 h; 100% = twice the neutral-well signal. reporter increase, % at 12.5 µM. actives 2% (n = 350,000). AID 602393; in the data active means activation above about 40%; inconclusive means no clear call, values can overlap the other calls;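 further: 0% = median of the plate's neutral control wells and 100% = double that signal; a rise in the Bmi1 reporter signal indicates esBAF inhibition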
PHOSPHO1 block: blocks human PHOSPHO1 phosphatase activity. actives 1.1% (n = 290,000). recombinant PHOSPHO1, absorbance phosphatase assay. AID 1565. inhibition, % at 13.3 µM. Q8TCT1; in the data active means inhibition above about 60%
Target sequence (Q8TCT1 whole entry, looked up): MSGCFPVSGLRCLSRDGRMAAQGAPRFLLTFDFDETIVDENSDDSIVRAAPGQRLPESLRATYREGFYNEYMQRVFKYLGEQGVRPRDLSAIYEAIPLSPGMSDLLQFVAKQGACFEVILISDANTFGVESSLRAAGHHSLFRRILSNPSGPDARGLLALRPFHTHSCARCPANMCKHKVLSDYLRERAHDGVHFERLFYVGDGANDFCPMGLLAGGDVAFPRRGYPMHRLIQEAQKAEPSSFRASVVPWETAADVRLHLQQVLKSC
Wnt act: Wnt/beta-catenin pathway activation | actives 1.2% (n = 300,000) | activation, % at 9.35 µM | Wnt/beta-catenin reporter cell assay, activator, plate reader; in the data active means activation above about 30%, passing the limit was not always enough; inconclusive means no clear call, values can overlap the other calls;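 further: 0% = neutral control wells and 100% = positive control wells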
MITF TRPM1 HTS: MITF TRPM1 promoter activation in melanoma cells; SK-MEL-5 TRPM1-promoter luciferase, 24 h; % of positive control, neutral wells = 0; activation, % at 12.5 µM; actives 0.75% (n = 300,000); AID 588334;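 active means mean activation of at least 80% with every replicate also reaching 80%; inconclusive means mean reaches 80% but some replicate falls short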;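 further: 0% = neutral control wells and 100% = parthenolide positive control wells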
The depositor's hits bear a star. Shown are actives, neighbours in structure and some others; about 3.6% of the full set was active somewhere.

Screening C[C@H]1CN([C@@H](C)CO)C(=O)c2cccc(NS(=O)(=O)c3cccs3)c2O[C@@H]1CN(C)S(=O)(=O)c1ccc(Cl)cc1 returned esBAF inh -6.
For O=C(CSc1n[nH]c(-c2ccncc2)n1)Nc1ccc(Cl)cc1 the results were APOBEC3A inh -1, APOBEC3G inh -5, esBAF inh -1, PHOSPHO1 block 12, Wnt act 2 and MITF TRPM1 HTS 2.
For COc1ccccc1S(=O)(=O)N1C[C@H](O)COC[C@@H]2O[C@@H](CC(=O)O)CC[C@H]21 the results were esBAF inh 2.
Cc1ccc(NC(=O)C2CCN(C(=O)[C@@H]3Cc4ccccc4CN3)CC2)cc1 was read as APOBEC3A inh -5, APOBEC3G inh -7, esBAF inh 54*, PHOSPHO1 block 31, Wnt act 7 and MITF TRPM1 HTS 37.
`COc1ccc(NC(=O)Nc2ccc3c(c2)[C@H]2C[C@H](CC(=O)N4CCOCC4)O[C@H](CO)[C@H]2O3)cc1` gave esBAF inh 0.
`Cc1cc(C)c2c(=O)n(CC(=O)NCCCN3CCN(c4ccccc4F)CC3)sc2n1` gave APOBEC3A inh -4, APOBEC3G inh 53* and PHOSPHO1 block 26.
`CCOc1ccc2nc(SC3CC(=O)N(c4ccc(C)cc4)C3=O)sc2c1` (stereo not given) gave APOBEC3A inh -7, APOBEC3G inh -6, esBAF inh -4, PHOSPHO1 block 84*, Wnt act 2 and MITF TRPM1 HTS 58.
`CCS(=O)(=O)Nc1ccc2c(c1)C(=O)N(C)C[C@@H](OC)[C@@H](C)CN(C(C)=O)[C@H](C)CO2` gave esBAF inh -13.
`O=C1N=c2ccccc2=C1c1sc(Nc2cccc(O)c2)nc1O` gave APOBEC3A inh 1, APOBEC3G inh -4, esBAF inh 51*, PHOSPHO1 block 25 and Wnt act 1.
O=c1cc(-c2ccc(O)c(O)c2)oc2cc(O)cc(O)c12 was read as APOBEC3A inh -2, APOBEC3G inh -5, esBAF inh 25, PHOSPHO1 block 40, Wnt act 9 and MITF TRPM1 HTS 101*.
Screening Cc1noc(C)c1NC(=O)Nc1ccc2c(c1)C(=O)N([C@@H](C)CO)C[C@@H](C)[C@H](CN(C)C(=O)c1ccccc1)OCCCC[C@@H](C)O2 returned esBAF inh 1.
CC(C)(C)c1ccc(OCC(O)CSc2ncn[nH]2)cc1 (stereo not given) was read as APOBEC3A inh -3, APOBEC3G inh -12, esBAF inh -7, PHOSPHO1 block 80*, Wnt act 1 and MITF TRPM1 HTS -13.
For COc1ccc(-c2csc(-c3ccccc3)n2)c(OC)c1 the results were APOBEC3A inh 2, APOBEC3G inh -6, PHOSPHO1 block -7, Wnt act 13 and MITF TRPM1 HTS 86*.
Screening O=C(Cn1ccc([N+](=O)[O-])n1)N1CCCc2ccccc21 returned APOBEC3A inh -1, APOBEC3G inh -2, esBAF inh 9, PHOSPHO1 block 0, Wnt act 32* and MITF TRPM1 HTS 14.
Screening Cc1nc2ccccc2cc1C(=O)N/N=C/c1cccc([N+](=O)[O-])c1 returned APOBEC3A inh -5, APOBEC3G inh -6, PHOSPHO1 block -9, Wnt act -5 and MITF TRPM1 HTS 4.
O=C(CSc1nnc(-c2cccc(Cl)c2)o1)Nc1ccc2c(c1)OCCO2 was read as APOBEC3A inh -2, APOBEC3G inh -10, esBAF inh 32, PHOSPHO1 block -1, Wnt act -2 and MITF TRPM1 HTS 88*.
For CC=Cc1ccc2n(c1=O)C[C@@H]1[C@@H](CO)[C@H](C(=O)NC3Cc4ccccc4C3)N(CCC)[C@H]21 (mixture of isomers) the results were esBAF inh -3.
`Cc1ccsc1C(=O)Nc1ccc(OCc2ccccc2)cc1` gave APOBEC3A inh 1, APOBEC3G inh -7, esBAF inh 54*, PHOSPHO1 block 15, Wnt act 17 and MITF TRPM1 HTS 55.
`Cc1nnc(SCc2ccc3c(c2)OCO3)s1` gave APOBEC3A inh -1, APOBEC3G inh -4, esBAF inh 51*, PHOSPHO1 block 7 and MITF TRPM1 HTS 56.
Cc1ccc(-n2c(C)cc(C(=O)CSc3n[nH]c(N)n3)c2C)cc1 was read as APOBEC3A inh -2, APOBEC3G inh -7, esBAF inh 11, PHOSPHO1 block -27 and MITF TRPM1 HTS 36.
